PubChem BioAssay (Tox21)
Inconclusive results are not listed. Where a call stands in place of a potency, no number is given. Some structures have more than one record in an assay (separate samples or runs), and their calls can disagree. Calls of active or inactive are those of the source. Unless noted, calls follow the shape of the full dose curve.

Test system: not listed separately
Experiment: qHTS assay to identify small molecule agonists of the AP-1 signaling pathway (AID 1159526)
Conditions: ME-180 (cervical carcinoma) AP-1-bla reporter, beta-lactamase FRET ratio, 5 h; series mostly up to 76.8 µM; activation: at the top concentration

Row | SMILES | Potency | activation
1 | [N-]=[N+]=[N-] | inactive | –
2 | Cc1[nH]c(=O)n(C(C)(C)C)c(=O)c1Cl | inactive | –
3 | COC(=O)NC(=S)Nc1ccccc1NC(=S)NC(=O)OC | inactive | –
4 | CCCCN(CCCC)SN(C)C(=O)Oc1cccc2c1OC(C)(C)C2 | – | 13.7% (inactive)
5 | O=[N+]([O-])c1ccccc1 | – | 0.128% (inactive)
6 | C=CC(N)=O | inactive | –
7 | c1ccc2c(c1)Oc1ccccc1O2 | inactive | –
8 | c1ccc(-c2ccccc2)cc1 | – | -2% (inactive)
9 | CCC12COCN1COC2 | inactive | –
10 | Clc1ccccc1Cl | inactive | –
11 | CNC(=O)Oc1ccccc1OC(C)C | inactive | –
12 | CC1OC(C)OC(C)O1 (stereo unspecified) | inactive | –
13 | CCCN(CCC)c1c([N+](=O)[O-])cc(C(F)(F)F)cc1[N+](=O)[O-] | inactive | –
14 | COP(N)(=O)SC (stereo unspecified) | inactive | –
15 | COC(=O)NS(=O)(=O)c1ccc(N)cc1 | inactive | –
16 | CN1C(=O)CN=C(c2ccccc2)c2cc(Cl)ccc21 | inactive | –
17 | CC(Oc1ccc(Cl)cc1Cl)C(=O)O (stereo unspecified) | inactive | –
18 | O=C1CCCN1 | inactive | –

Row | SMILES | Potency | activation
19 | CN(N=O)c1ccccc1 | inactive | –
20 | Cc1ccc(N)cc1N | inactive | –
21 | Nc1ccc(Br)cc1 | – | 9.35% (inactive)
22 | OC(O)C(Cl)(Cl)Cl | – | 0.912% (inactive)
23 | CCCCN(CC)C(=O)SCCC | inactive | –
24 | C=C(C)CCl | inactive | –
25 | CN(C)CCO | – | -0.317% (inactive)
26 | O=c1[nH]c2ccccc2c(=O)o1 | inactive | –
27 | CC(C)OC(=O)Nc1ccccc1 | inactive | –
28 | CON(C)C(=O)Nc1ccc(Cl)c(Cl)c1 | inactive | –
29 | Nc1ccc(Oc2ccc(N)cc2)cc1 | inactive | –
30 | O=c1n(Cl)c(=O)n(Cl)c(=O)n1Cl | inactive | –
31 | CCOP(OCC)OCC | inactive | –
32 | Clc1ccc(Cl)cc1 | inactive | –
33 | CC(C)(C)OOC(=O)c1ccccc1 | inactive | –
34 | COc1ccc2c3c1O[C@H]1[C@@H](O)C=C[C@H]4[C@@H](C2)N(C)CC[C@@]341 | inactive | –
35 | CCCC1COC(Cn2cncn2)(c2ccc(Cl)cc2Cl)O1 (stereo unspecified) | inactive | –
36 | CC(=O)C=C(C)C | – | 2.72% (inactive)

Biological target: Retinoic acid receptor RXR-alpha (Homo sapiens) (UniProt P19793)
Sequence (P19793 whole entry, looked up): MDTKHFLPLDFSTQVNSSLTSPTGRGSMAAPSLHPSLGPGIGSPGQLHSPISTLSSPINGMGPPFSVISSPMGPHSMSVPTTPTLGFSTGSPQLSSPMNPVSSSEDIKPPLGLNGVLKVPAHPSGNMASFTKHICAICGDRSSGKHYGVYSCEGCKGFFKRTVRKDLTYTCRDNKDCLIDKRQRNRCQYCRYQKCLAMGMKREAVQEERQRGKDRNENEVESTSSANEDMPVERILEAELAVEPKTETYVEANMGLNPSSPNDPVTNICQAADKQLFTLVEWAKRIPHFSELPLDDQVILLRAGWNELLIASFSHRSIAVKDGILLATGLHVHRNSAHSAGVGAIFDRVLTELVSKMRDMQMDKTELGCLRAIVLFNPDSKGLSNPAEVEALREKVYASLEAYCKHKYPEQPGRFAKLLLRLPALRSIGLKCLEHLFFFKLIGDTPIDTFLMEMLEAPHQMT
Experiment: qHTS assay to identify small molecule agonists of the RXR signaling pathway (AID 1159527); also: nearly all actives have a fitted effect of over 35% in size; also: potency is read from the fitted curve at half-maximal effect
Conditions: HEK293T RXRa-UAS-bla, beta-lactamase ratio, 16 h; series mostly up to 76.8 µM; activation: at the top concentration
Procedure, shortened: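 Beta-lactamase reporter assay, agonist format. Engineered HEK 293T line, charcoal-stripped FBS at 2%, overnight (16 hr) exposure, fluorescence at 460 and 530 nm after 405 nm excitation.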

Row | SMILES | activation | Potency
37 | [N-]=[N+]=[N-] | -11.6% (inactive) | –
38 | Cc1[nH]c(=O)n(C(C)(C)C)c(=O)c1Cl | – | inactive
39 | COC(=O)NC(=S)Nc1ccccc1NC(=S)NC(=O)OC | -11% (inactive) | –
40 | O=[N+]([O-])c1ccccc1 | – | inactive
41 | C=CC(N)=O | -3.6% (inactive) | –
42 | c1ccc2c(c1)Oc1ccccc1O2 | 2.21% (inactive) | –
43 | c1ccc(-c2ccccc2)cc1 | – | inactive
44 | CCC12COCN1COC2 | 12.2% (inactive) | –
45 | Clc1ccccc1Cl | – | inactive
46 | CNC(=O)Oc1ccccc1OC(C)C | – | inactive
47 | CC1OC(C)OC(C)O1 (stereo unspecified) | 9.07% [at 35.3 µM] (inactive) | –
48 | COP(N)(=O)SC (stereo unspecified) | 13.6% (inactive) | –
49 | COC(=O)NS(=O)(=O)c1ccc(N)cc1 | 5.18% (inactive) | –
50 | CN1C(=O)CN=C(c2ccccc2)c2cc(Cl)ccc21 | 3.1% (inactive) | –
51 | O=C1CCCN1 | – | inactive
52 | CN(N=O)c1ccccc1 | – | inactive
53 | Nc1ccc(Br)cc1 | -2.48% (inactive) | –
54 | OC(O)C(Cl)(Cl)Cl | 4.11% [at 35.3 µM] (inactive) | –
55 | C=C(C)CCl | 1.01% [at 6.98 µM] (inactive) | –
56 | CN(C)CCO | – | inactive
57 | O=c1[nH]c2ccccc2c(=O)o1 | 11% (inactive) | –
58 | CC(C)OC(=O)Nc1ccccc1 | -8.15% (inactive) | –
59 | CON(C)C(=O)Nc1ccc(Cl)c(Cl)c1 | – | inactive
60 | Nc1ccc(Oc2ccc(N)cc2)cc1 | -4.79% (inactive) | –
61 | O=c1n(Cl)c(=O)n(Cl)c(=O)n1Cl | – | inactive
62 | CCOP(OCC)OCC | – | 22.3 µM (active) and inactive
63 | Clc1ccc(Cl)cc1 | – | inactive
64 | CC(C)(C)OOC(=O)c1ccccc1 | -11% (inactive) | –
65 | COc1ccc2c3c1O[C@H]1[C@@H](O)C=C[C@H]4[C@@H](C2)N(C)CC[C@@]341 | 3.12% (inactive) | –
66 | CC(=O)C=C(C)C | – | inactive

Test system: not listed separately
Experiment: qHTS assay to identify small molecule agonists of the RXR signaling pathway - cell viability counter screen (AID 1159529; active = well fitted cell-killing curve with a large enough effect in the repeat runs;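 also: HEK 293T cells carrying an RXR-alpha UAS beta-lactamase reporter; nearly all actives have a fitted effect of over 50% in size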)
Conditions: RXR-alpha-bla HEK293T viability, CellTiter-Glo, 16 h; series mostly up to 76.8 µM; activity change, negative = cytotoxicity: at the top concentration
Procedure, shortened: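 Same-well viability check after the LiveBLAzer FRET read: CellTiter-Glo added, luminescence measured after 30 min at room temperature. Reporter HEK 293T cells had been treated with compounds for 16 hr following a 5 hr preincubation.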

Row | SMILES | Potency | activity change, negative = cytotoxicity
67 | [N-]=[N+]=[N-] | inactive | –
68 | Cc1[nH]c(=O)n(C(C)(C)C)c(=O)c1Cl | inactive | –
69 | COC(=O)NC(=S)Nc1ccccc1NC(=S)NC(=O)OC | inactive | –
70 | O=[N+]([O-])c1ccccc1 | inactive | –
71 | C=CC(N)=O | inactive | –
72 | c1ccc2c(c1)Oc1ccccc1O2 | inactive | –
73 | c1ccc(-c2ccccc2)cc1 | inactive | –
74 | CCC12COCN1COC2 | inactive | –
75 | Clc1ccccc1Cl | inactive | –
76 | CNC(=O)Oc1ccccc1OC(C)C | inactive | –
77 | CC1OC(C)OC(C)O1 (stereo unspecified) | inactive | –
78 | CCCN(CCC)c1c([N+](=O)[O-])cc(C(F)(F)F)cc1[N+](=O)[O-] | inactive | –
79 | COP(N)(=O)SC (stereo unspecified) | inactive | –
80 | COC(=O)NS(=O)(=O)c1ccc(N)cc1 | inactive | –
81 | CN1C(=O)CN=C(c2ccccc2)c2cc(Cl)ccc21 | – | -0.306% [at 35.3 µM] (inactive)
82 | CC(Oc1ccc(Cl)cc1Cl)C(=O)O (stereo unspecified) | inactive | –
83 | O=C1CCCN1 | inactive | –
84 | CN(N=O)c1ccccc1 | inactive | –

Row | SMILES | Potency | activity change, negative = cytotoxicity
85 | Cc1ccc(N)cc1N | inactive | –
86 | Nc1ccc(Br)cc1 | – | 15.2% (inactive)
87 | OC(O)C(Cl)(Cl)Cl | inactive | –
88 | CCCCN(CC)C(=O)SCCC | inactive | –
89 | C=C(C)CCl | inactive | –
90 | CN(C)CCO | inactive | –
91 | O=c1[nH]c2ccccc2c(=O)o1 | inactive | –
92 | CC(C)OC(=O)Nc1ccccc1 | inactive | –
93 | CON(C)C(=O)Nc1ccc(Cl)c(Cl)c1 | inactive | –
94 | Nc1ccc(Oc2ccc(N)cc2)cc1 | inactive | –
95 | O=c1n(Cl)c(=O)n(Cl)c(=O)n1Cl | inactive | –
96 | CCOP(OCC)OCC | inactive | –
97 | Clc1ccc(Cl)cc1 | inactive | –
98 | CC(C)(C)OOC(=O)c1ccccc1 | inactive | –
99 | COc1ccc2c3c1O[C@H]1[C@@H](O)C=C[C@H]4[C@@H](C2)N(C)CC[C@@]341 | inactive | –
100 | CCCC1COC(Cn2cncn2)(c2ccc(Cl)cc2Cl)O1 (stereo unspecified) | – | -24.4% (inactive)
101 | CC(=O)C=C(C)C | inactive | –
